PubChem BioAssay (NCATS)
Where “and” joins values, the source holds several entries; their conditions need not be identical. Equal values may be shown once. Calls of active or inactive are those of the source. Calls follow the shape of the full dose curve.

Experiment: qHTS drug screen for cell cycle checkpoint inhibitors in PARPi-resistant BRCA-mutant ovarian cancer cell lines. (AID 1963452)
Settings: PEO1/OlaR viability, CellTiter-Glo luminescence, 96 h; for Z-AUC: stronger effect = lower value
In short: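 PEO1, PEO4 and PEO1/OlaR ovarian cancer cells, 600 per well, exposed 96 h at 37C to a dilution series. Viability read by CellTiter-Glo luminescence, normalized to DMSO and empty wells; activity summarized as Z-AUC.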

[1] = measured here: PEO1 parental Z-AUC
Potency is read from the fitted curve at half-maximal effect.

SMILES	Potency	Z-AUC	Z-AUC [1]	Z-AUC (measured here: PEO4 Z-AUC)
COc1cccc(OCCCN)c1-c1cc(Nc2cnc(C#N)cn2)n[nH]1	4.9 nM (active)			
Cc1[nH]c2ccccc2c1CCNCc1ccc(/C=C/C(=O)NO)cc1	77.6 nM (active)			
C=CC(=O)N1CCC(Oc2cc3c(Nc4ccc(Cl)c(Cl)c4F)ncnc3cc2OC)CC1		-0.983 (inactive)	-1.08	-0.834
O=C(Nc1ccc2[nH]nc(-c3ccncc3)c2c1)[C@@H]1CCN(CC(=O)N2CCN(c3ccc(-c4ncccn4)cc3)CC2)C1		-0.198 (inactive)	-1.04	-0.706
CN1CC[C@@H](c2c(O)cc(O)c3c(=O)cc(-c4ccc(C(F)(F)F)cc4Cl)oc23)[C@@H]1CO		-0.123 (inactive)	0.298	0.604
FC(F)(F)c1ccc(CNc2ccc(Cc3c[nH]c4ncc(Cl)cc34)cn2)cn1		1.12 (inactive)	1.06	1.21
Cc1cc(-c2nc3cc(F)ccc3s2)ccc1NC(=O)[C@@H](N)CCCCN		-0.88 (inactive)	-1.06	-1.32
CS(=O)(=O)Nc1cc2occ(NC=O)c(=O)c2cc1Oc1ccccc1		0.738 (inactive)	0.631	0.731
O=C(Cc1cccc(OC(F)(F)F)c1)Nc1ccc(CCCCc2nnc(NC(=O)Cc3ccccn3)s2)nn1		-1.13 (inactive)	-1.01	-1.03
CCC[C@H](N[C@H]1CCc2cc(F)cc(F)c2C1)C(=O)Nc1cn(C(C)(C)CNCC(C)(C)C)cn1		-0.27 (inactive)	0.0318	-0.108
COC1CCN(C(=O)c2cc(Cc3n[nH]c(=O)c4ccccc34)ccc2F)CC1		0.585 (inactive)	-0.393	0.328
Cc1c(NC(=O)c2cc3c(s2)CCCC3)cccc1-c1cn(C)c(=O)c(Nc2ccc(C3C(=O)N(C)CCN3C)cc2)n1 (stereo not given)		1.18 (inactive)	0.426	0.277
O=C(CCl)Nc1cccc(NC2=NS(=O)(=O)c3ccccc32)c1		-0.599 (inactive)	-0.67	-0.526
C=CC(=O)Nc1cccc(Nc2nc(Nc3ccc(OCCOC)cc3)ncc2F)c1		-0.82 (inactive)	-1.21	-1.08
O=C1NC(=O)C(c2cnc3ccccn23)=C1c1cn2c3c(cc(F)cc13)CN(C(=O)N1CCCCC1)CC2	174 nM (active)		-1.85	-1.33
O=c1[nH]c([C@@H]2CCCN2)nc2c1oc1ccc(Cl)cc12		0.967 (inactive)	1.19	1.1
N#Cc1ccc(COC[C@H]2O[C@@H](n3c(NCc4ccc(Cl)c(Cl)c4)nc4c(N)ncnc43)[C@H](O)[C@@H]2O)cc1		-0.735 (inactive)	-0.265	0.0878
COc1cc2c(cc1OCCCN1CCCC1)N=C(N)C21CCC1		-0.834 (inactive)	-0.0136	-0.411
CCn1nc(C2CCN(C(=O)CCO)CC2)nc1-c1cnc(N)c(-c2nnc(C(C)(C)C)o2)n1		0.285 (inactive)	0.385	0.568
CCCOc1ccc(CCc2nc3cc(-c4c(C)noc4C)ccc3n2CCN2CCOCC2)cc1		-0.591 (inactive)	-0.719	-0.728
C[C@H](CN(C)C)Oc1nc(Nc2cc3cccc(Cl)c3cn2)cnc1C#N		-0.234 (inactive)	0.15	-0.249
COc1ccccc1C(=O)Nc1cc2c(cc1N1CCCC1)n(C)c(=O)n2C		-1.16 (inactive)	-0.583	-0.727
O=C([C@@H](Cc1cccc(C(F)(F)F)c1)NS(=O)(=O)c1cc(F)c2c(c1)CCNC2)N1CCCC1		-0.343 (inactive)	-0.218	-0.109
CCCc1cc(C)[nH]c(=O)c1CNC(=O)c1cc(-c2ccc(N3CCN(C(C)C)CC3)nc2)cc2c1cnn2C(C)C		0.233 (inactive)	0.123	0.0189
COc1c(C)cc(NC(=O)c2nn(Cc3ccc(F)cc3)c3c2CN(C(=O)c2ccc[nH]2)C[C@]3(C)C(N)=O)cc1C		-0.421 (inactive)	-0.262	-0.568
Cc1ccc(C(=O)Nc2ccc(CN3CCN(C)CC3)c(C(F)(F)F)c2)cc1C#Cc1cnc2[nH]ncc2c1		-1.39 (inactive)	-0.429	-0.168
C=CC(=O)Nc1cccc(Nc2nc(Nc3ccc(NC4CN(CCF)C4)cc3OC)ncc2C(F)(F)F)c1		0.83 (inactive)	0.499	0.584
C[C@H](Nc1ncnc2nc[nH]c12)c1cc2cccc(Cl)c2c(=O)n1-c1ccccc1		-0.68 (inactive) and -0.929 (inactive)	0.702 and -0.975	0.729 and -0.588
